Laboratory results: PubChem BioAssay (NCATS)
Inconclusive results are not listed. The source made the active and inactive calls. Unless noted, calls come from the whole dose curve; as a rule, active = well fitted inhibition curve with a large enough effect; inconclusive = small, poorly fitted or top-dose-only effect; inactive = no such curve, though single readings can be large or run the other way.

Columns and labels:
[1] = qHTS profiling of the MIPE4 collection as inhibitors of Plasmodium falciparum (HB3) proliferation (AID 743347; call rule not given here;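 note: plate controls were DMSO vehicle wells for no effect and artemisinin wells for full effect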); details: P. falciparum HB3 in erythrocytes, SYBR Green DNA, 72 h; at 28.5 µM (top of the series) unless noted
Procedure, shortened: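 Parasite DNA was quantified by SYBR Green I fluorescence (ex 485, em 535 nm) after overnight lysis in saponin/Triton buffer at room temperature. Cultures at 0.3% parasitemia and 2.5% hematocrit were first exposed to compound for 72 h at 37 C; signals were normalised to artemisinin (0.29 uM) and vehicle wells.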

[2] = High-throughput drug toxicity screening in the BPDCN cell line Gen2.2 (AID 1224824; call rule not given here;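 note: cells exposed to compounds for 48 h before reading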); details: Gen2.2 BPDCN cells; at 45.8 µM (top of the series) unless noted
Procedure, shortened: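 Seed 500 exponentially growing Gen2.2 cells/well; add compounds by pin tool; incubate 48 h, 37 °C, 5% CO2; add CellTiter-Glo, 15 min RT; read luminescence. % activity vs DMSO (100%) and bortezomib (0%).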

[3] = High-throughput drug toxicity screening in the BPDCN cell line Cal-1 (AID 1224825; call rule not given here); details: Cal-1 BPDCN cell viability, qHTS; at 45.8 µM (top of the series) unless noted
Procedure, shortened: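 Viability of the BPDCN line Cal-1 is measured as ATP-based luminescence (CellTiter-Glo) following 48 h incubation with compounds. Percent activity uses DMSO-treated wells as 100% and 9.2 uM bortezomib as 0%.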

[4] = qHTS assay for measurement of the activity of small molecule inhibitors on Zika virus induced Caspase-3 activity in human iPSC derived neural progenitor cells (hNPCs) (AID 1224857); note: nearly all actives have a fitted effect of over 65% in size; note: potency is the fitted concentration of half-maximal effect
Procedure, shortened: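 Percent inhibition of virus-induced caspase-3/7 luminescence (Caspase-Glo), scaled between uninfected cells and Zika-infected cells. hNPCs received compound 1 hr before ZIKV at 2 FFU/cell, with 6 hours infection at 37 C.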

[5] = qHTS Screen of the MIPE 4.0 Collection Against Ewings Sarcoma (RDES) (AID 1259252); note: nearly all actives have a fitted effect of over 35% in size; note: potency is the fitted concentration of half-maximal effect
Procedure, shortened: (§1)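 Measured: ATP luminescence (CellTiter-Glo) 10 min after reagent addition, following 48 h drug treatment. Relative luciferase units converted to percent activity, with no-cell wells as full and DMSO wells as zero inhibition.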

[6] = qHTS Screen of the MIPE 4.0 Collection Against Ewings Sarcoma (TC71) (AID 1259253); note: nearly all actives have a fitted effect of over 40% in size; note: potency is the fitted concentration of half-maximal effect
Procedure, shortened: as §1

[7] = qHTS Screen of the MIPE 4.0 Collection Against Ewings Sarcoma (EW8) (AID 1259255); note: nearly all actives have a fitted effect of over 35% in size; note: potency is the fitted concentration of half-maximal effect;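 for viability: 100% = DMSO-treated cells and 0% = medium-only wells without cells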
Procedure, shortened: as §1

[8] = qHTS Screen of the MIPE 4.0 Collection Against Ewings Sarcoma (TC32) (AID 1259256); note: nearly all actives have a fitted effect of over 45% in size; note: potency is the fitted concentration of half-maximal effect
Procedure, shortened: as §1

[9] = P-glycoprotein substrates identified in KB-3-1 adenocarcinoma cell line, qHTS therapeutic library screen (AID 1346986); note: nearly all actives have a fitted effect of over 60% in size;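 note: potency is the fitted concentration of half-maximal effect; potency is for cytotoxicity meaning loss of cell viability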
Procedure, shortened: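 Using luminescence to quantify ATP, parental and P-gp-overexpressing KB cells were compared after 72 h compound titration. KB-8-5-11 was also run with the P-gp inhibitor tariquidar.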

[10] = qHTS assay for measurement of the activity of small molecule inhibitors on Zika virus induced Caspase-3 activity in human astrocytoma cells (AID 1224859);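 note: plate controls were ZIKV-infected untreated cells for no effect and uninfected cells for full effect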
Procedure, shortened: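 Luminescent caspase-3/7 read-out (30 min reagent, room temperature) in human SNB-19 cells infected 6 h with ZIKV (2 FFU/cell) after 1 h compound pre-incubation; Data were normalised to uninfected and infected wells.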

Row | SMILES | growth, % of control [1] [%] | cell viability, % of control (lower = more cytotoxic) [2] | viability (% of control) [3] | Potency [4] | Potency [5] | Potency [6] | Potency [7] | Potency [8] | Potency [9] | Potency [10]
1 | CS(=O)(=O)N1CCc2c(-c3cnc(N)nc3)nc(N3CCOCC3)nc21 | 2.07 | 10.4% | 33.9% | inactive | 0.105 µM (active) | 0.59 µM (active) | 1.32 µM (active) | 0.296 µM (active) | 0.82 µM (active) | –
2 | Nc1nc2c(c(=O)[nH]1)N(C=O)[C@H](CNc1ccc(C(=O)N[C@@H](CCC(=O)O)C(=O)O)cc1)CN2 | 103 | 118% | 92.1% | inactive | inactive | inactive | – | inactive | – | inactive
3 | COc1ccc(Nc2nccc(NCCO)n2)cc1 | 87.1 | 195% | 111% | inactive | inactive | inactive | – | – | – | inactive
4 | CN(C)c1ccc2cc(C(=O)N[C@@H](CCCN=C(N)CCl)C(=O)NCc3ccccc3)ccc2c1 | 9.16 | 1.99% | 2.66% | 20.9 µM (active) | 0.833 µM (active) | 11.8 µM (active) | – | 7.43 µM (active) | – | inactive
5 | C[C@@]12C(=O)OC(=O)[C@@]1(C)C1CCC2O1 | 7.05 | 5.4% | 3.87% | inactive | 2.64 µM (active) | 4.18 µM (active) | 2.64 µM (active) | 2.64 µM (active) | – | –
6 | CN1CCc2c(c3ccccc3n2Cc2ccc(C(=O)NO)cc2)C1 | 5.01 | 4.7% | 4.77% | inactive | 13.2 µM (active) | 16.6 µM (active) | – | 18.7 µM (active) | – | inactive
7 | COc1ccc(S(=O)(=O)Nc2cc(-c3c(O)ccc4ccccc34)c(O)c3ccccc23)cc1 | 49.9 | 5.48% | 3.97% | inactive | 16.6 µM (active) | 10.5 µM (active) | – | 18.7 µM (active) | – | inactive
8 | CCc1ccc(C(=O)Nc2cc(CN3CCN(C)CC3)cc(C(F)(F)F)c2)cc1C#Cc1cnc2ccnn2c1 | 3.13 | 4.8% | 4.46% | inactive | 20.9 µM (active) | 29.6 µM (active) | 16.6 µM (active) | 14.8 µM (active) | 4.11 µM (active) | –
9 | CCCCCCCCCCCCCCCC(=O)OC[C@@H](NC(=O)C(Cl)Cl)[C@H](O)c1ccc([N+](=O)[O-])cc1 | 112 | 132% | 117% | inactive | inactive | inactive | inactive | inactive | inactive | –
10 | COC(=O)C=CC(=O)OC | 96.5 | 35.4% | 101% | inactive | 8.33 µM (active) | 18.7 µM (active) | 26.4 µM (active) | 14.8 µM (active) | – | –
11 | C=C[C@@H]1CN2CCC1C[C@H]2[C@H](O)c1ccnc2ccc(OC)cc12 (some centres undefined) | 12.1 | 111% | 70% | inactive | inactive | inactive | inactive | inactive | – | –
12 | CN1[C@H]2CC(OC(=O)[C@@H](CO)c3ccccc3)C[C@H]1[C@H]1O[C@H]12 (some centres undefined) | 107 | 189% [at 23.2 µM] | 107% [at 23.2 µM] | inactive | inactive | inactive | – | inactive | – | inactive
13 | CC(=CC(=O)Nc1ccccc1C(=O)O)c1ccc2ccccc2c1 | 674 | 115% | 77.7% | inactive | 4.18 µM (active) | 13.2 µM (active) | – | 9.35 µM (active) | – | inactive
14 | Nc1nc(=O)n([C@H]2C[C@H](O)[C@@H](CO)O2)cc1F | 107 | 190% | 35.3% | inactive | 0.0469 µM (active) | 0.0935 µM (active) | – | 0.0296 µM (active) | – | inactive
15 | C[C@]12C=CC(=O)N[C@@H]1CC[C@H]1[C@H]3CC[C@@H](C(=O)Nc4cc(C(F)(F)F)ccc4C(F)(F)F)[C@@]3(C)CC[C@@H]12 | 26.4 | 58.7% | 93% | inactive | inactive | inactive | – | inactive | – | inactive
16 | Cc1cc(C(=O)NOCCO)c(Nc2ccc(I)cc2F)n(C)c1=O | 66.5 | 7.2% | 30.2% | inactive | inactive | inactive | – | inactive | inactive | inactive
17 | O=C(C=CC#Cc1cccc(NS(=O)(=O)c2ccccc2)c1)NO | 4.3 | 4.86% | 3.48% | inactive | 1.87 µM (active) | 1.32 µM (active) | – | – | – | inactive
18 | CO[C@@H]1[C@@H](O)[C@H](O)[C@@H](n2c3c(Cl)cccc3c3c4c(c5c6cccc(Cl)c6[nH]c5c32)C(=O)NC4=O)O[C@@H]1CO | 8.64 | 12.9% | 5.01% | inactive | 0.105 µM (active) | 0.0935 µM (active) | 0.105 µM (active) | inactive | – | –
19 | C=CC(=O)Nc1cc(NC(=O)c2ccc(C)c(NC(=O)c3ccno3)c2)cc(C(F)(F)F)c1 | 22.8 | 4.74% | 3.59% | inactive | 23.5 µM (active) | 20.9 µM (active) | 20.9 µM (active) | 23.5 µM (active) | – | –
